Test results taken from PubChem BioAssay AID1159580 (chemical genetic matrix, 2015).
The campaign covered roughly 5,500 compounds. About 2,000 (36%) were called active. Inconclusive results (about 18%) are left out. Rule as the data show it: active = normalized growth mostly below about 0.91 (no sharp cut-off); inconclusive = no clear call, values can overlap the other calls; inactive = mostly above about 0.92. The list shows a part of the results.

Assay: chemical genetic growth profiling, strain panel (AID 1159580);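 also: tested at 20 µM; growth read once vehicle control cultures reached saturation at 30 °C; 1 = growth at the plate median or of vehicle wells; lower values mean less growth of the strain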
Conditions: growth OD

Measured: normalized growth

CN1CCCN=C1COC(=O)C(O)(c1ccccc1)C1CCCCC1 (configuration not stated)
inactive: S. cerevisiae deletion strains, locus YJR075W, strain HOC1, hits give low values 0.993 | S. cerevisiae deletion strains, locus YKL009W, strain mrt4, hits give low values 0.999 | S. cerevisiae deletion strains, locus YKL068W, hits give low values 0.989 | S. cerevisiae deletion strains, locus YKL085W, strain MDH1 (second series), hits give low values 1 | S. cerevisiae deletion strains, locus YKL085W, strain MDH1, hits give low values 1 | S. cerevisiae deletion strains, locus YKL160W, strain elf1, hits give low values 0.998 | S. cerevisiae deletion strains, locus YKL190W, strain CNB1, hits give low values 0.997 | S. cerevisiae deletion strains, locus YKR001C, strain vps1, hits give low values 0.975 | S. cerevisiae deletion strains, locus YKR026C, strain gcn3, hits give low values 0.997 | S. cerevisiae deletion strains, locus YKR091W, strain srl3, hits give low values 1 | S. cerevisiae deletion strains, locus YLL001W, strain dnm1, hits give low values 0.989 | S. cerevisiae deletion strains, locus YLL026W, hits give low values 0.991 | S. cerevisiae deletion strains, locus YLL041C, strain sdh2, hits give low values 0.998 | S. cerevisiae deletion strains, locus YLR027C, strain aat2, hits give low values 0.993 | S. cerevisiae deletion strains, locus YLR039C, strain RIC1, hits give low values 1.02 | S. cerevisiae deletion strains, locus YLR058C, strain SHM2, hits give low values 1.01 | S. cerevisiae deletion strains, locus YLR102C, strain apc9, hits give low values 0.993 | S. cerevisiae deletion strains, locus YLR113W, strain HOG1, hits give low values 1.01 | S. cerevisiae deletion strains, locus YLR221C, strain rsa3, hits give low values 0.992 | S. cerevisiae deletion strains, locus YLR258W, strain gsy2, hits give low values 1 | S. cerevisiae deletion strains, locus YLR262C, strain YPT6 (second series), hits give low values 0.988 | S. cerevisiae deletion strains, locus YLR262C, strain YPT6, hits give low values 1.02 | S. cerevisiae deletion strains, locus YLR268W, strain sec22, hits give low values 0.971 | S. cerevisiae deletion strains, locus YLR320W, strain mms22, hits give low values 1.01 | S. cerevisiae deletion strains, locus YLR330W, strain CHS5, hits give low values 1.01 | S. cerevisiae deletion strains, locus YLR342W, strain FKS1 (second series), hits give low values 1.02 | S. cerevisiae deletion strains, locus YLR342W, strain FKS1, hits give low values 1 | S. cerevisiae deletion strains, locus YLR357W, strain rsc2, hits give low values 0.976 | S. cerevisiae deletion strains, locus YLR370C, strain arc18, hits give low values 0.992 | S. cerevisiae deletion strains, locus YLR371W, strain rom2, hits give low values 0.993 | S. cerevisiae deletion strains, locus YLR384C, strain iki3, hits give low values 0.982 | S. cerevisiae deletion strains, locus YLR418C, strain cdc73, hits give low values 0.973 | S. cerevisiae deletion strains, locus YML016C, strain PPZ1, hits give low values 1.01 | S. cerevisiae deletion strains, locus YML032C, strain rad52, hits give low values 0.979 | S. cerevisiae deletion strains, locus YML120C, strain ndi1, hits give low values 1 | S. cerevisiae deletion strains, locus YML124C, strain tub3, hits give low values 0.992 | S. cerevisiae deletion strains, locus YMR058W, strain fet3, hits give low values 0.95 | S. cerevisiae deletion strains, locus YMR078C, strain ctf18, hits give low values 0.992 | S. cerevisiae deletion strains, locus YMR125W, strain sto1, hits give low values 0.992 | S. cerevisiae deletion strains, locus YMR129W, hits give low values 0.995 | S. cerevisiae deletion strains, locus YMR205C, strain PFK2, hits give low values 0.993 | S. cerevisiae deletion strains, locus YMR223W, strain ubp8, hits give low values 1 | S. cerevisiae deletion strains, locus YMR231W, strain pep5, hits give low values 0.99 | S. cerevisiae deletion strains, locus YMR263W, strain SAP30, hits give low values 1.01 | S. cerevisiae deletion strains, locus YMR307W, strain GAS1, hits give low values 1.03 | S. cerevisiae deletion strains, locus YNL067W, strain RPL9B, hits give low values 0.992 | S. cerevisiae deletion strains, locus YNL071W, strain lat1, hits give low values 0.994 | S. cerevisiae deletion strains, locus YNL128W, strain TEP1, hits give low values 1.01 | S. cerevisiae deletion strains, locus YNL153C, strain GIM3, hits give low values 1 | S. cerevisiae deletion strains, locus YNL183C, strain NPR1, hits give low values 0.947 | S. cerevisiae deletion strains, locus YNL209W, strain ssb2, hits give low values 0.99 | S. cerevisiae deletion strains, locus YNL233W, strain BNI4, hits give low values 0.998 | S. cerevisiae deletion strains, locus YNL248C, strain rpa49, hits give low values 0.993 | S. cerevisiae deletion strains, locus YNL250W, strain rad50, hits give low values 0.988 | S. cerevisiae deletion strains, locus YNL271C, strain bni1, hits give low values 0.987 | S. cerevisiae deletion strains, locus YNL298W, strain CLA4, hits give low values 0.994 | S. cerevisiae deletion strains, locus YNL307C, strain MCK1, hits give low values 0.981 | S. cerevisiae deletion strains, locus YNL322C, strain KRE1 (second series), hits give low values 1 | S. cerevisiae deletion strains, locus YNL322C, strain KRE1, hits give low values 1 | S. cerevisiae deletion strains, locus YNR049C, strain mso1, hits give low values 0.994 | S. cerevisiae deletion strains, locus YNR052C, strain pop2, hits give low values 0.999 | S. cerevisiae deletion strains, locus YOL006C, strain TOP1, hits give low values 1.04 | S. cerevisiae deletion strains, locus YOL012C, strain htz1 0.733 | S. cerevisiae deletion strains, locus YOL147C, strain pex11, hits give low values 0.99 | S. cerevisiae deletion strains, locus YOR001W, strain rrp6, hits give low values 1.01 | S. cerevisiae deletion strains, locus YOR061W, strain CKA2, hits give low values 1.01 | S. cerevisiae deletion strains, locus YOR069W, strain VPS5, hits give low values 1.01 | S. cerevisiae deletion strains, locus YOR070C, strain gyp1, hits give low values 1.01 | S. cerevisiae deletion strains, locus YOR080W, strain dia2, hits give low values 0.996 | S. cerevisiae deletion strains, locus YOR083W, strain WHI5, hits give low values 0.995 | S. cerevisiae deletion strains, locus YOR106W, strain vam3, hits give low values 1.01 | S. cerevisiae deletion strains, locus YOR136W, strain idh2, hits give low values 0.991 | S. cerevisiae deletion strains, locus YOR144C, strain elg1, hits give low values 0.991 | S. cerevisiae deletion strains, locus YOR184W, strain ser1, hits give low values 1 | S. cerevisiae deletion strains, locus YOR231W, strain MKK1, hits give low values 1 | S. cerevisiae deletion strains, locus YOR265W, strain rbl2, hits give low values 0.984 | S. cerevisiae deletion strains, locus YOR270C, strain vph1, hits give low values 1.02 | S. cerevisiae deletion strains, locus YOR290C, strain snf2, hits give low values 1.02 | S. cerevisiae deletion strains, locus YOR316C, strain cot1, hits give low values 1 | S. cerevisiae deletion strains, locus YPL051W, strain arl3, hits give low values 0.997 | S. cerevisiae deletion strains, locus YPL055C, strain LGE1, hits give low values 0.998 | S. cerevisiae deletion strains, locus YPL078C, strain atp4, hits give low values 0.998 | S. cerevisiae deletion strains, locus YPL106C, strain sse1, hits give low values 0.989 | S. cerevisiae deletion strains, locus YPL240C, strain hsp82, hits give low values 0.991 | S. cerevisiae deletion strains, locus YPL241C, strain CIN2, hits give low values 1.01 | S. cerevisiae deletion strains, locus YPL256C, strain CLN2, hits give low values 0.992 | S. cerevisiae deletion strains, locus YPR119W, strain clb2, hits give low values 0.993 | S. cerevisiae deletion strains, locus YPR141C, strain kar3, hits give low values 0.994 | S. cerevisiae deletion strains, locus YPR163C, strain tif3, hits give low values 0.991 | S. cerevisiae deletion strains, locus YPR167C, strain met16, hits give low values 0.987 | S. cerevisiae deletion strains, strain wtn01, hits give low values 0.966 | S. cerevisiae strains, strain wild type, hits give low values 1
